Inconclusive results are not listed. Active and inactive are the calls of the source. How the source made its calls: active means hit-call score of the fitted dose curve at least 0.9, where 1 is the maximum; inconclusive means response in the unintended direction; inactive means score below 0.9.
Assay: ATG_GAL4_TRANS: Attagene TRANS-FACTORIAL HepG2 Assay for GAL4 (Internal Marker) (AID 2282976)
Conditions: HepG2 Attagene TRANS GAL4 internal marker reporter
Outline: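 Background-control readout: GAL4-UAS reporter transcript in transiently transfected HepG2 cells after 24 h compound exposure. Measured by RT-PCR, 6-FAM primer extension, HpaI digest and capillary electrophoresis; gain-of-signal fit versus DMSO.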

Compound | outcome
O=C(O)C(F)(F)C(F)(F)C(F)(F)C(F)(F)C(F)(F)C(F)(F)C(F)(F)C(F)(F)C(F)(F)C(F)(F)C(F)(F)C(F)(F)C(F)(F)F | inactive
FC(F)(F)C(F)(F)C(F)(F)C(F)(F)CCI | inactive
Cc1ccc(S(=O)(=O)NCl)cc1 | inactive
C=CC(=O)OCC(F)(F)C(F)(F)C(F)(F)C(F)(F)C(F)(F)C(F)(F)C(F)(F)F | inactive
C#C[C@]1(O)CC[C@H]2[C@@H]3CCc4cc(OC)ccc4[C@H]3CC[C@@]21C | inactive
O=C(O)C(F)(F)C(F)(F)OC(F)(F)F | inactive
CCO[Si](CCC(F)(F)C(F)(F)C(F)(F)C(F)(F)C(F)(F)C(F)(F)F)(OCC)OCC | inactive
c1ccc(B(c2ccccc2)c2ccccc2)cc1 | inactive
CC(C)OC(=O)c1ccccc1C(=O)OC(C)C | inactive
C=CC(F)(F)C(F)(F)C(F)(F)C(F)(F)C(F)(F)C(F)(F)C(F)(F)C(F)(F)F | inactive
C(=C(c1ccccc1)c1ccccc1)c1ccccc1 | inactive
O=C(O)C(F)(F)C(F)(F)C(F)(F)F | inactive
OC[C@@H](O)[C@@H](O)[C@H](O)[C@@H](O)CO | inactive
O=C(OCCOCCOCCOC(=O)c1ccccc1)c1ccccc1 | inactive
OCC(F)(F)C(F)(F)C(F)(F)F | inactive
O=C(CC(=O)C(F)(F)C(F)(F)F)C(F)(F)F | inactive
Oc1ccc(Nc2ccccc2)cc1 | inactive
COC(=O)CCC(F)(F)C(F)(F)C(F)(F)C(F)(F)F | inactive
OCC(F)(F)C(F)(F)C(F)(F)C(F)(F)C(F)(F)C(F)F | inactive
FC(F)(F)C(F)(F)C(F)(F)C(F)(F)C(F)(F)C(F)(F)CC1CO1 (stereo unspecified) | inactive
CC/C=C\CCOC(=O)c1ccccc1 | inactive
